# How the values were obtained:
# [1] = molecular target: Ribosomal protein S6 kinase alpha-6 (Homo sapiens) (UniProt Q9UK32); settings: at 1 µM;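 note: each value is a mean inhibition of RSK4 from a GSK PKIS panel screen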
# [2] = molecular target: T1, Serine/threonine-protein kinase Sgk1 (Homo sapiens) (UniProt O00141); settings: at 0.1 µM
# T1 sequence (whole entry): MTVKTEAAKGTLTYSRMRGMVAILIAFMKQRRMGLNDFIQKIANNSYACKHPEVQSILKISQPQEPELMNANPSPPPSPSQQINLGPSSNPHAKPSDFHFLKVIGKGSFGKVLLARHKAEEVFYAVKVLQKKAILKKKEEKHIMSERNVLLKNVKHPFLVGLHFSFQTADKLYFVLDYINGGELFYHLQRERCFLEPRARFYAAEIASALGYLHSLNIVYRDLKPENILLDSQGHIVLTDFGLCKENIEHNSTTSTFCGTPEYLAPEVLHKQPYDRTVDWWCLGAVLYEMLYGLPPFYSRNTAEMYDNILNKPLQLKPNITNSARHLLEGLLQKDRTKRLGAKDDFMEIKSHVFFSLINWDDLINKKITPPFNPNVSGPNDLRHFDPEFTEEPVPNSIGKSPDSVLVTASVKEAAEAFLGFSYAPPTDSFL
# [3] = molecular target: T1, Serine/threonine-protein kinase Sgk1 (Homo sapiens); settings: at 1 µM
# [4] = molecular target: T2, Serine/threonine-protein kinase Sgk2 (Homo sapiens) (UniProt Q9HBY8); settings: at 0.1 µM
# T2 sequence (whole entry): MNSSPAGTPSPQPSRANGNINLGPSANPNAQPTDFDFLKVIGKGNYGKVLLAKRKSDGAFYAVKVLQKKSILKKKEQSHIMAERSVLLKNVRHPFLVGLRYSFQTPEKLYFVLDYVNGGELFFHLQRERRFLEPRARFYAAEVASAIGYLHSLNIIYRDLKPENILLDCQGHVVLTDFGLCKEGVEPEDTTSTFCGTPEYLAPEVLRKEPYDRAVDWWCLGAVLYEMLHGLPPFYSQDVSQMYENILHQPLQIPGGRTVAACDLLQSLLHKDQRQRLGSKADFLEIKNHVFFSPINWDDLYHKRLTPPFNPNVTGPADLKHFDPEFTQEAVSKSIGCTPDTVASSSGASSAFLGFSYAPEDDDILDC
# [5] = molecular target: T2, Serine/threonine-protein kinase Sgk2 (Homo sapiens); settings: at 1 µM
# [6] = molecular target: T3, Serine/threonine-protein kinase Sgk3 (Homo sapiens) (UniProt Q96BR1); settings: at 0.1 µM
# T3 sequence (whole entry): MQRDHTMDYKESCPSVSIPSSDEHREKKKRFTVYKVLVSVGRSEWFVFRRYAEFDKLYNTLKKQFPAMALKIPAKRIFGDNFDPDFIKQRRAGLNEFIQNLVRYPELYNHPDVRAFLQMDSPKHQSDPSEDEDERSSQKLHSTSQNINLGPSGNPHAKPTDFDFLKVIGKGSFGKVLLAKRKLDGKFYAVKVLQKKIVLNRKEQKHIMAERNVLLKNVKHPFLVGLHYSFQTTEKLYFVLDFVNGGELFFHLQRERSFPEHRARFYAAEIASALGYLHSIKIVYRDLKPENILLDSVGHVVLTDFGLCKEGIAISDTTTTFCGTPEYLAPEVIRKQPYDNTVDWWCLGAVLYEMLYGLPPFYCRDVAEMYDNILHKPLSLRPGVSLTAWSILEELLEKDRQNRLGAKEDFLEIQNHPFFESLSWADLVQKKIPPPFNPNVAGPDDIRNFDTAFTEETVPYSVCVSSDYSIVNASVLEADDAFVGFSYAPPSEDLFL
# [7] = molecular target: T3, Serine/threonine-protein kinase Sgk3 (Homo sapiens); settings: at 1 µM
# [8] = molecular target: 5'-AMP-activated protein kinase catalytic subunit alpha-1 (Homo sapiens) (UniProt Q13131); settings: at 0.1 µM
# [9] = molecular target: 5'-AMP-activated protein kinase catalytic subunit alpha-1 (Homo sapiens) (UniProt Q13131); settings: at 1 µM
# [10] = molecular target: 5'-AMP-activated protein kinase catalytic subunit alpha-2 (Homo sapiens) (UniProt P54646); settings: at 0.1 µM
# [11] = molecular target: 5'-AMP-activated protein kinase catalytic subunit alpha-2 (Homo sapiens) (UniProt P54646); settings: at 1 µM
# [12] = molecular target: T4, NUAK family SNF1-like kinase 1 (Homo sapiens) (UniProt O60285); settings: at 0.1 µM
# T4 sequence (whole entry): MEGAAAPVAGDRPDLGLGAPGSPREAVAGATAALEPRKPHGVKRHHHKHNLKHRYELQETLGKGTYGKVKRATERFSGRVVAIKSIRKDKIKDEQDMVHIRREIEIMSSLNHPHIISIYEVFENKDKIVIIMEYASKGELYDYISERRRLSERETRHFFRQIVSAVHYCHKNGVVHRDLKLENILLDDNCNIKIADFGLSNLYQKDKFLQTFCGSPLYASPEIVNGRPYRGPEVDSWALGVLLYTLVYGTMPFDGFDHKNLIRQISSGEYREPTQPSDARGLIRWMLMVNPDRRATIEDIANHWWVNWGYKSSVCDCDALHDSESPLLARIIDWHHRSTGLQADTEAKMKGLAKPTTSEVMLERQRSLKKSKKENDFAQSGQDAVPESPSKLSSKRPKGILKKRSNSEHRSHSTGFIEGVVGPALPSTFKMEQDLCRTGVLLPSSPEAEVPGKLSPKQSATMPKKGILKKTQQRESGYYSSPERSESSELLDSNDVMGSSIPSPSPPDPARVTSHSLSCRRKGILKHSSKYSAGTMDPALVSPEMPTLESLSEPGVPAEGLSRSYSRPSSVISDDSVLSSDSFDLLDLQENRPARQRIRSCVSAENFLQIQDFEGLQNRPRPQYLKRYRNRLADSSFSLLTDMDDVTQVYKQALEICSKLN
# [13] = molecular target: T4, NUAK family SNF1-like kinase 1 (Homo sapiens); settings: at 1 µM
# [14] = molecular target: T5, Serine/threonine-protein kinase BRSK1 (Homo sapiens) (UniProt Q8TDC3); settings: at 0.1 µM
# T5 sequence (whole entry): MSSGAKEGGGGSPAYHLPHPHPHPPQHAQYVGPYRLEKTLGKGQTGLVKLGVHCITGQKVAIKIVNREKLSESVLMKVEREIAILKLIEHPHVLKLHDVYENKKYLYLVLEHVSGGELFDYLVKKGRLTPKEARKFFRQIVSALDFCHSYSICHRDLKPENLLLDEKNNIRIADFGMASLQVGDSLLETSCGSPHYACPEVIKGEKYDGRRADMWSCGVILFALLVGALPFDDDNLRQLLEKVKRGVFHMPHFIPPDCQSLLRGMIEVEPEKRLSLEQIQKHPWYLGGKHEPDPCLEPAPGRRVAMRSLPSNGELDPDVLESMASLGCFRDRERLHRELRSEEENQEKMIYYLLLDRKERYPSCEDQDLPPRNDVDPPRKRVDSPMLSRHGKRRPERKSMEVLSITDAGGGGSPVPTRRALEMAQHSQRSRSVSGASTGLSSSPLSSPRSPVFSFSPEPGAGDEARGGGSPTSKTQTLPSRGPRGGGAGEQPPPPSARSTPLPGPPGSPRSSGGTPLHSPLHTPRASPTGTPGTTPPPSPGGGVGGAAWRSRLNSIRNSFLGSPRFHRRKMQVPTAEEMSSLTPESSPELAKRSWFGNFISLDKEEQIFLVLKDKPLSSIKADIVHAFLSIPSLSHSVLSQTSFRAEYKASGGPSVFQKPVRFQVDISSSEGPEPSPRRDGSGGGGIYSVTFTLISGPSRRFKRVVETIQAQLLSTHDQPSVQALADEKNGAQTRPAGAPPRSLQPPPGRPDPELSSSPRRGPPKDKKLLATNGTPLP
# [15] = molecular target: T5, Serine/threonine-protein kinase BRSK1 (Homo sapiens); settings: at 1 µM
# [16] = molecular target: T6, Serine/threonine-protein kinase BRSK2 (Homo sapiens) (UniProt Q8IWQ3); settings: at 0.1 µM
# T6 sequence (whole entry): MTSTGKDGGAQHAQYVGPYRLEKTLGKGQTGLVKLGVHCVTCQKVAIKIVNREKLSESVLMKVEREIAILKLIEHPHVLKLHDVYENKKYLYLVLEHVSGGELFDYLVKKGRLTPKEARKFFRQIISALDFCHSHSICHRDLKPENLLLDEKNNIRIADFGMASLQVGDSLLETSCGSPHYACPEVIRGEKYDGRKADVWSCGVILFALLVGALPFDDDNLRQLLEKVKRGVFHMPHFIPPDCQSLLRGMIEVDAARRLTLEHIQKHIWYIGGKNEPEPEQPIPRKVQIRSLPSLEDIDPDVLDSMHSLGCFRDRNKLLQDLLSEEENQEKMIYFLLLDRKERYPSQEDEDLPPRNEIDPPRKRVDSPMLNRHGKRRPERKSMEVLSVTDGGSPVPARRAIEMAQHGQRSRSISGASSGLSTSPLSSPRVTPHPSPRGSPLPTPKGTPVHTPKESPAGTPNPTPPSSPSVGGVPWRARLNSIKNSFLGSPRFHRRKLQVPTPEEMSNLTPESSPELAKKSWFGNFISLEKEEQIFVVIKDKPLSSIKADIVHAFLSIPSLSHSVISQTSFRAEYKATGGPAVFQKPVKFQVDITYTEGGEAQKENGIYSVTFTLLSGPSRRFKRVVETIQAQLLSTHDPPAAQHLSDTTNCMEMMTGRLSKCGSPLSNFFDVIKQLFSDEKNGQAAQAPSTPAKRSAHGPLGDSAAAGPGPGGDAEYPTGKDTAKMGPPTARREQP
# [17] = molecular target: T6, Serine/threonine-protein kinase BRSK2 (Homo sapiens); settings: at 1 µM
# [18] = molecular target: Calcium/calmodulin-dependent protein kinase type 1D (Homo sapiens) (UniProt Q8IU85); settings: at 0.1 µM
# [19] = molecular target: Calcium/calmodulin-dependent protein kinase type 1D (Homo sapiens) (UniProt Q8IU85); settings: at 1 µM
# [20] = molecular target: Calcium/calmodulin-dependent protein kinase type II subunit alpha (Homo sapiens) (UniProt Q9UQM7); settings: at 0.1 µM;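 note: reported values are averages (mean inhibition of CAMK2A)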
# Chain of Calcium/calmodulin-dependent protein kinase type II subunit alpha (Homo sapiens) (Q9UQM7 whole entry): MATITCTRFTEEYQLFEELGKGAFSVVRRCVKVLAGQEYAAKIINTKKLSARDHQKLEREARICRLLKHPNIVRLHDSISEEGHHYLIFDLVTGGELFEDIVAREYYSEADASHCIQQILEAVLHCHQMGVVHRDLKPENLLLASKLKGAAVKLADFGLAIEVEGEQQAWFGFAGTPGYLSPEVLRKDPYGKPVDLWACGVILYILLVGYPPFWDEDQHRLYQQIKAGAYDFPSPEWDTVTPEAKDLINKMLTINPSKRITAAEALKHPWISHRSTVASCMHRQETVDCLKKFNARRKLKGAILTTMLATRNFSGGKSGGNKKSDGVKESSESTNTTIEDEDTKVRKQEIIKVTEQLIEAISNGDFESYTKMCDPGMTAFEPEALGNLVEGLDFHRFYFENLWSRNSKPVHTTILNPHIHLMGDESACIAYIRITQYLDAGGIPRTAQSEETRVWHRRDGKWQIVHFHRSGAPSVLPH
# Chain of 5'-AMP-activated protein kinase catalytic subunit alpha-2 (Homo sapiens) (P54646 whole entry, looked up): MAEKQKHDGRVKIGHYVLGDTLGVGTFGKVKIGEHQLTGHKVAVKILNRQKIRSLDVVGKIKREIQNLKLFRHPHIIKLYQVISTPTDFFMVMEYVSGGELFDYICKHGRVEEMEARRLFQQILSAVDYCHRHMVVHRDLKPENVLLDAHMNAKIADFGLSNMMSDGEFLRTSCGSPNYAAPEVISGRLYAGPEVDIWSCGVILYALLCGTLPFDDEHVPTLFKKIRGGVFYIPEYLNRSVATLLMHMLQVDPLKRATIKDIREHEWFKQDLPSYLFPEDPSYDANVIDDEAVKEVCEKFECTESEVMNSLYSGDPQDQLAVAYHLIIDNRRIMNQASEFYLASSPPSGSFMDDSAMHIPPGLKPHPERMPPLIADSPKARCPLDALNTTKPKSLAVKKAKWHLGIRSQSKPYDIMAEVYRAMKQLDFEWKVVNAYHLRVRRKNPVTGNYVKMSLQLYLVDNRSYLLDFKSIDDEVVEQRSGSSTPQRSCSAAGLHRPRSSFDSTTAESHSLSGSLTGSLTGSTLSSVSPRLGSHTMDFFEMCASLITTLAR
# Chain of 5'-AMP-activated protein kinase catalytic subunit alpha-1 (Homo sapiens) (Q13131 whole entry, looked up): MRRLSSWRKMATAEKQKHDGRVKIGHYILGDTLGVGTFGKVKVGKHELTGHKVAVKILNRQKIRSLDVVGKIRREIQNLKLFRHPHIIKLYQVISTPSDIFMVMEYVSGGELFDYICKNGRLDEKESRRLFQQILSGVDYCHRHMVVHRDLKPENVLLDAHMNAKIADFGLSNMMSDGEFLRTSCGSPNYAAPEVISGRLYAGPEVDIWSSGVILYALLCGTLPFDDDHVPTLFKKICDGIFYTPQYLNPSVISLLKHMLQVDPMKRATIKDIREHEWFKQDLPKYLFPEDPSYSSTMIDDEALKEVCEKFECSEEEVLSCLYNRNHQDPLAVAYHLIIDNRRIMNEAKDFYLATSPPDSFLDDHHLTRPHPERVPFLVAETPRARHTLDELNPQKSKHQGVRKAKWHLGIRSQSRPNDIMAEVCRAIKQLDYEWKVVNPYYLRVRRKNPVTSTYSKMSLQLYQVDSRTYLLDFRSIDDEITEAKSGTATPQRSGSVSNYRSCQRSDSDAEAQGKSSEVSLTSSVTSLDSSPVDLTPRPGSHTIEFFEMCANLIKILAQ
# Chain of Ribosomal protein S6 kinase alpha-6 (Homo sapiens) (Q9UK32 whole entry): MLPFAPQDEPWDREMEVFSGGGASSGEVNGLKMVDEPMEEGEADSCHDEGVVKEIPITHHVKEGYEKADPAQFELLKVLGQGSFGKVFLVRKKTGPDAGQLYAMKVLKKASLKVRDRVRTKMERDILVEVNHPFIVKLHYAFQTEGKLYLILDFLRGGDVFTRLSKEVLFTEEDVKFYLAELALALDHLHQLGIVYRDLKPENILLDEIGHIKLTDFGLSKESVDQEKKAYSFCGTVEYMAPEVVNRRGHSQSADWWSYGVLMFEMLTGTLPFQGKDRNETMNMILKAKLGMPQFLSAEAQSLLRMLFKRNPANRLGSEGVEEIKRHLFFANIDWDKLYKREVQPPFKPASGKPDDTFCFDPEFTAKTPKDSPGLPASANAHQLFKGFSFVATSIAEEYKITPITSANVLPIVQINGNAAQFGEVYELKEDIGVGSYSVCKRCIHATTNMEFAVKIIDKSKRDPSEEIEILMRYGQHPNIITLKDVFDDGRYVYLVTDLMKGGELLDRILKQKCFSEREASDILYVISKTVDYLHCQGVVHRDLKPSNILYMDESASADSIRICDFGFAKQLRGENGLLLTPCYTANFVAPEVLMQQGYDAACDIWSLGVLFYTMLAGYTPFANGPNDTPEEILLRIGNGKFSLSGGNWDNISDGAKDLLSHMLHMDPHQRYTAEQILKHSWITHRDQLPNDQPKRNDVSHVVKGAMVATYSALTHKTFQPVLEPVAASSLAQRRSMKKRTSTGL
# Chain of Calcium/calmodulin-dependent protein kinase type 1D (Homo sapiens) (Q8IU85 whole entry, looked up): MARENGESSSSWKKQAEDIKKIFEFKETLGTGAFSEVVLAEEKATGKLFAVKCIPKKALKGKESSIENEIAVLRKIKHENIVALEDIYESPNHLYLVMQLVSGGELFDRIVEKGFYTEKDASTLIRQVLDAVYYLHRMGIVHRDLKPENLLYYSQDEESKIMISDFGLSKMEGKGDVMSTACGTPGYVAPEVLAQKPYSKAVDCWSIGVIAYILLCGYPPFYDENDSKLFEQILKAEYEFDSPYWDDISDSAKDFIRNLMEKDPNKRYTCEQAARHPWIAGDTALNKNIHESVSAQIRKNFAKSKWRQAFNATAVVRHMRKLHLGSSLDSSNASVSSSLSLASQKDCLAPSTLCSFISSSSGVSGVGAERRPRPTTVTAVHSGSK
Structure (SMILES),inhibition [1],inhibition [2],inhibition [3],inhibition [4],inhibition [5],inhibition [6],inhibition [7],inhibition [8],inhibition [9],inhibition [10],inhibition [11],inhibition [12],inhibition [13],inhibition [14],inhibition [15],inhibition [16],inhibition [17],inhibition [18],inhibition [19],inhibition [20]
NS(=O)(=O)c1ccc(NC=C2C(=O)Nc3ccc4ncsc4c32)cc1,77.4%,19.7%,64%,8.38%,36.4%,5.73%,19.1%,38.4%,68.2%,24%,53.4%,69.9%,69.8%,34.1%,60.3%,45.2%,63.6%,2.99%,8.72%,4.91%
N#Cc1c(NC(=O)c2ccccc2F)sc2c1CCCC2,0.41%,0.71%,0.65%,-4.27%,-5.49%,-2.68%,-2.69%,-0.84%,0.73%,1.26%,0.55%,2.6%,3.42%,0.36%,1.62%,1.76%,3.8%,-0.22%,0.3%,-2.24%
NC(=O)c1cccc(Nc2nccc(Nc3cccc(F)c3)n2)c1,6.03%,0.89%,-0.08%,3.63%,3.3%,0.73%,-1.45%,-0.48%,3.96%,1.99%,3.97%,23%,58.2%,1.64%,7.42%,0.1%,8.9%,0.4%,3.1%,2.84%
[O-][S+]1CCN(Cc2ccc(-c3ccc4ncnc(Nc5ccc(OCc6ccccc6)c(Cl)c5)c4c3)o2)CC1,-0.67%,2.48%,1.69%,-2.36%,1.12%,0.45%,1.38%,0.09%,1.19%,2.56%,1.22%,-2.45%,-2.99%,0.95%,0.18%,1.49%,2.79%,-0.14%,0.11%,-0.84%
COc1cc2ncnc(Nc3ccc(C)c(O)c3)c2cc1OC,3.03%,2.84%,5.46%,3.56%,2.34%,2.82%,4.55%,4.38%,5.7%,3.32%,5.2%,7.16%,1.93%,1.23%,3.78%,3.07%,6.2%,-0.09%,0.02%,2.98%
NS(=O)(=O)c1ccc(Nc2cc(-c3cccc(O)c3)n[nH]2)cc1,4.67%,6.76%,4.48%,2.52%,1.36%,6.64%,2.75%,5.36%,11.1%,5.11%,9.57%,5.05%,13.9%,3.55%,4.52%,3.59%,7.4%,1.05%,0.76%,4.18%
NS(=O)(=O)c1cccc(Nc2cc(-c3ccc(F)cc3)n[nH]2)c1,4.03%,3.81%,7.2%,3.76%,8.09%,3.81%,7.42%,3.82%,14.4%,2.4%,10.9%,-3.46%,12.6%,1.36%,5.97%,3.15%,11.2%,-0.34%,-0.05%,2.68%
COc1cc(Nc2nccc(-c3cnn4ncccc34)n2)cc(OC)c1,6.06%,2.68%,4.34%,1.68%,-0.04%,1.95%,2.1%,3.39%,16.7%,0.99%,17.4%,69.1%,84.8%,1.03%,5.11%,0.3%,6.76%,0.86%,6.41%,3.61%
COC(=O)c1cncc(/C=C/c2c(C)cc(O)cc2C)c1,6.87%,3.1%,4.65%,3.28%,2.28%,2.89%,4.83%,2.38%,5.18%,0.21%,2.21%,3.22%,8.1%,-1.29%,7.61%,1.09%,6.54%,-0.5%,-0.32%,1.91%
CCCN1CCCC(c2ccc(Nc3nc(Nc4cc(F)ccc4C(N)=O)c4cc[nH]c4n3)c(OC)c2)C1 (stereo not given),54.1%,3.79%,4.78%,1.44%,6.37%,4.46%,0.16%,6.07%,20.3%,4.5%,10.7%,30.2%,59.7%,2.61%,1.82%,2.57%,2.9%,15.8%,61.1%,11%
COc1ccc2ncnc(Nc3ccc(OCc4ccccc4)cc3)c2c1,0.55%,0.21%,4.55%,-1.08%,-0.13%,2.62%,2.59%,2.15%,1.44%,0.53%,2.09%,0.25%,-1.38%,-0.52%,0.79%,2.22%,1.79%,0.63%,1.33%,0.65%

# From ChEMBL document CHEMBL1961873, “Compounds: GSK PKIS; Assays: Nanosyn kinase panel” (2012)
